Bioassay records from PubChem BioAssay.
An excerpt weighted towards active compounds, which were near 9% of everything screened.
PLK1 PBD block – qHTS for Inhibitors of PLK1-PDB (polo-like kinase 1 - polo-box domain): Primary Screen; Serine/threonine-protein kinase PLK1 (Homo sapiens), P53350; Plk1 PBD binding of FITC phosphopeptide, fluorescence polarization; Potency, µM, for inactives: max response, negative = inhibition, actives largely listed as inhibitors; 360,000 compounds, 2.8% hits; further: series mostly up to about 57 µM; on the % scale 0 is the no-effect control and ±100 the full control effect; nearly all actives have a fitted effect of over 65% in size
Target sequence (P53350 whole entry, looked up, the tested form may be a part): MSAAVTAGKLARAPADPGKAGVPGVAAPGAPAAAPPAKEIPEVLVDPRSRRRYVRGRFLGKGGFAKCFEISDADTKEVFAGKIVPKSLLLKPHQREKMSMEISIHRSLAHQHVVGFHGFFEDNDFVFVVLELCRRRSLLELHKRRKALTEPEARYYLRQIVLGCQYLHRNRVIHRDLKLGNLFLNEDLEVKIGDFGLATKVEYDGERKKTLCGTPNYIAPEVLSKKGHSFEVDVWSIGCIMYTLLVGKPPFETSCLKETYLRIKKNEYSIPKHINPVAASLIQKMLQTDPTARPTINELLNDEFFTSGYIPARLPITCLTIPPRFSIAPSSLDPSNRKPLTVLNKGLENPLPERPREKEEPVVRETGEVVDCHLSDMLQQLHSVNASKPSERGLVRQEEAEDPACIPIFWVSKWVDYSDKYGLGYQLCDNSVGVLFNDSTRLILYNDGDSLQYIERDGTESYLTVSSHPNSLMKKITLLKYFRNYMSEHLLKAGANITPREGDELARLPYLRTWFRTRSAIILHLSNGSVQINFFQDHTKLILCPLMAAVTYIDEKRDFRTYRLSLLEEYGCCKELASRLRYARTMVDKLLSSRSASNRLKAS
G9a block – qHTS Assay for Inhibitors of Histone Lysine Methyltransferase G9a; G9a H3K9 monomethylation, AlphaScreen, 2 h; Histone-lysine N-methyltransferase EHMT2 (Homo sapiens), Q96KQ7; Potency, µM (series often up to 102 µM), for inactives: top-dose activity, negative = inhibition, hits mostly inhibitors; 350,000 compounds, 8.8% hits; further: on the % scale 0 is the no-effect control and ±100 the full control effect; nearly all actives have a fitted effect of over 75% in size
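Chemiluminescent proximity detection of H3K9 monomethylation, read after 10 min bead incubation in the dark. Reaction: 20 nM G9a, 500 nM biotin-H3K9 peptide, 20 uM SAM cofactor, 2 h, room temperature, following 15 min enzyme-compound preincubation.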
ALOX12 inh – Primary qHTS assay for inhibitors of human arachidonate 12S-lipoxygenase (ALOX12): Round 2; purified 12hLO, xylenol orange hydroperoxide absorbance; 580,000 compounds, 1.1% hits; Potency, µM (highest dose often 108 µM), for inactives: at the top dose activity change, negative = inhibition, hits mostly inhibitors; Polyunsaturated fatty acid lipoxygenase ALOX12 (Homo sapiens), P18054; further: on the % scale 0 is the no-effect control and ±100 the full control effect
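Hydroperoxide product was detected by ferrous iron/xylenol orange as the 573 to 405 nm absorbance ratio. Arachidonic acid at 40 uM (final) was turned over for 30 min at room temperature by 150 nM human 12hLO, pH 7.0 Hepes buffer, after 15 min compound preincubation.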
HP1b chromo inh – HTS for Inhibitors of HP1-beta Chromodomain Interactions with Methylated Histone Tails; 390,000 compounds, 0.56% hits; Chromobox protein homolog 1 (Homo sapiens), P83916; Potency, µM (series often up to 114 µM), without a hit: at the highest dose activity change, negative = inhibition, most hits filed as inhibitors; AlphaScreen HP1-beta / biotin-H3K9me3 peptide binding; further: nearly all actives have a fitted effect of over 70% in size
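HP1-beta protein (50 nM final) preincubated 30 min at room temperature with biotinylated H3(1-18)K9me3 peptide (50 nM) in PBS pH 7.4, 0.01% Tween-20, then compound added for 30 min. AlphaScreen streptavidin donor/nickel chelate acceptor beads (10 ug/mL final), 30 min dark, luminescence read.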
JMJD2A Tudor inh – qHTS Assay for Inhibitors of JMJD2A-Tudor Domain; Lysine-specific demethylase 4A (Homo sapiens), O75164; AlphaScreen JMJD2A-Tudor / H3K4me3 peptide binding; Potency, µM (doses to about 114 µM), without a hit: at the top dose activity change, negative = inhibition, usual class: inhibitors; 390,000 compounds, 4.4% hits; further: on the % scale 0 is the no-effect control and ±100 the full control effect; nearly all actives have a fitted effect of over 50% in size
BAZ2B inh – qHTS Assay for Inhibitors of BAZ2B. Bromodomain adjacent to zinc finger domain protein 2B (Homo sapiens), Q9UIF8. AlphaScreen BAZ2B-H3K14Ac peptide displacement. Potency, µM (doses to about 114 µM), without a hit: top-dose activity change, negative = inhibition, hits mostly inhibitors. 360,000 compounds, 4.4% hits; further: on the % scale 0 is the no-effect control and ±100 the full control effect; nearly all actives have a fitted effect of over 60% in size
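In this displacement format the biotinylated H3(5-23) peptide acetylated at Lys14 serves as ligand at 50 nM, with BAZ2B at 50 nM in PBS pH 7.4 containing 0.01% Tween-20. Donor and acceptor beads are 10 ug/mL final.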
Numbers without * were called inactive; i = inactive; u = inconclusive; x = no result given; [ ] = remark or other dose. The call rests on the fitted dose curve; in most records, active means well fitted curve in the direction sought with a large enough effect; inconclusive means small, poorly fitted or top-dose-only effect, or another doubt; inactive means no such curve, though single readings can be large; an effect the other way counts as inactive or inconclusive. Potency means the concentration at half of the fitted maximal effect.

SMILES	PLK1 PBD block	G9a block	ALOX12 inh	HP1b chromo inh	JMJD2A Tudor inh	BAZ2B inh
Cc1ccc(-n2nc(C(=O)NN)c(C)c(C#N)c2=O)cc1Cl	-4%	u	0%	31%	-23%	0%
CCN1C(=O)/C(=C\C=C\c2ccccc2[N+](=O)[O-])SC1=S	-2%	10µM*	u	u	u	x
CN(Cc1cc([N+](=O)[O-])c2cccnc2c1O)C1CCCCC1	x	11%[59 µM]	x	x	x	7.9µM*
CCOc1ccc(S(=O)(=O)NCCC(=O)N2CCC(Cc3ccccc3)CC2)cc1	-3%	32%	4%	38%	-14%	-4%
c1ccc2[nH]c(CN3CCCCCC3)nc2c1	-5%	28µM*	18%	25%	-16%	-15%
CCOC(=O)CC(=O)CSc1nc2ccccc2c(=O)n1CCc1ccc(S(N)(=O)=O)cc1	x	16%[59 µM]	-24%	15%	-21%	-4%
CCC(CC)C(=O)NC[C@@H]1C=C(C)[C@H](Cc2nc3ccc(F)cc3[nH]2)C[C@H]1C(C)C	x	x	27%[176 µM]	x	x	x
CCC(C)NC(=O)CN1C(=O)c2cccc3cccc1c23 (configuration not stated)	3%	12%	-2%	35%	-11%	-2%
CCOc1cc(/C=C2/NC(=O)N(CC(=O)Nc3cccc(C)c3)C2=O)ccc1OCC(N)=O	u	-17%	-6%	-26%	56µM*	-17%
CCCN(CCC)C(=S)NC(=O)c1ccc(-c2ccccc2)cc1	-5%	30%[12.7 µM]	u	16%	50µM*	u
CC(C)c1ccc2oc(-c3cc(N)ccc3O)nc2c1	-4%	u	u	-13%	u	-8%
CCn1c(SCc2ccccc2F)nnc1-c1ccncc1	-23%	-2%	u	14%[57 µM]	-13%	-1%
COc1ccc(Nc2nc(C(=O)N3CCc4ccccc4C3)cs2)cc1	-4%	x	-2%	u	45µM*	u
COc1ccc(OC)c(NC(=S)NCCC(c2ccccc2)c2ccccc2)c1	u	x	8.9µM*	u	u	x
COc1ccc(-n2nc3c(c2NC(=O)COc2cccc(OC)c2)CS(=O)(=O)C3)cc1	-7%	18µM*	-12%	-19%	u	u
COCCn1nnnc1C(c1cccc(C#N)c1)N1CCCCCC1 (configuration not stated)	-3%	45µM*	u	27%	-18%	u
CC(=O)Nc1ccc(S(=O)(=O)NC2=C(N3CCN(c4ccc(F)cc4)CC3)C(=O)c3ccccc3C2=O)cc1	-6%	2.8µM*	-11%	25µM*	22µM*	22µM*
COC(=O)NCC(c1ccco1)N1CCN(c2ccc(OC)cc2)CC1 (configuration not stated)	-1%	u	-2%	59%	-7%[11.4 µM]	x
COc1ccc(CN2CCc3ccccc3C2)c(OC)c1	-1%	-128%[59 µM]	u	u	2.8µM*	u
CC(C)Cn1c(N)c(-c2csc(Nc3ccccn3)n2)c(=O)n(C)c1=O	x	x	18%	x	x	x
CC(C)CNC(=O)c1cccc(NC(=O)c2ccco2)c1	-4%	30%[12.7 µM]	6%	14%	-1%	11%
COc1ccc(/C=C2\CCc3ccccc3C2=O)cc1CN1CCOCC1	-5%	35µM*	u	-20%	u	u
COc1ccc(-c2cc(N)n(S(=O)(=O)c3c(F)c(F)c(F)c(F)c3F)n2)cc1OC	1.2µM*	-16%[59 µM]	0%	15%	-31%	u
COc1cc(CNCc2ccc(OC)cc2OC)cc(OC)c1	1%	5%[0.501 µM]	u	3%	28µM*	u
CC(C)CC(OC(=O)c1cccs1)C(=O)NCc1ccco1 (configuration not stated)	u	13µM*	u	-23%	-18%[57.1 µM]	-19%
SMILES	PLK1 PBD block	G9a block	ALOX12 inh	HP1b chromo inh	JMJD2A Tudor inh	BAZ2B inh
CN1N=C(C(=O)N2CCc3c(nc(-c4ccncc4)[nH]c3=O)C2)CCC1=O	x	x	2%	x	x	x
COc1ccc(NC(=O)CN2CCc3ccccc3C2)cc1S(=O)(=O)N1CCOCC1	-15%	25%[59 µM]	-12%	7%	-18%	-5%
CCOC(=O)Cc1nnc(NC(=O)C(CC)Sc2nc(C)cc(=O)[nH]2)s1 (configuration not stated)	21µM*	71µM*	-25%	-18%	u	3%
CCc1cccc(OCC(=O)Nc2ccc3oc(C)nc3c2)c1	x	x	-9%	x	x	x
O=C(CSc1ccccc1Cl)c1ccco1	21µM*	u	u	19%	-2%	-21%
c1ccc2c(c1)CCN(C1=Nc3cccc4cccc1c34)C2	-13%	u	-44%	u	u	32µM*
Cc1ccc2nc(NC(=S)NC(=O)c3ccco3)sc2c1	-4%	50µM*	-17%	-11%	-16%	-7%
C/C(=N\NC(=S)NCc1ccccc1)c1ccc2ccccc2c1	2%	1%[59 µM]	45µM*	-11%	-38%	u
CCCn1c(SCc2ccc(Cl)cc2)nc2c1c(=O)[nH]c(=O)n2C	21µM*	50µM*	-5%	9%	-3%	-9%
CC(=O)c1ccc(F)c(-c2cc(C)cc3c2OC(CNC(=O)c2ccnn2C)C3)c1 (configuration not stated)	x	x	25%	x	x	x
COCC(=O)Nc1nc2n(n1)C(c1ccc(Cl)cc1)CC(c1ccc(OC)cc1)N2 (configuration not stated)	-24%	79µM*	292%	53%	u	u
CC(C)C[C@@H](CN1CCC[C@@H]1CN1C(=S)NC[C@@H]1Cc1ccc(O)cc1)N1C[C@H](Cc2ccc(O)cc2)N(CCc2ccccc2)C1=S	-9%	x	-11%	x	x	x
